# Source: PubChem BioAssay
# Hits are enriched below; roughly 18% of the tested compounds scored in any of these assays.
# PLK1 PBD block – PLK1 (human) polo-box domain binding inhibition; 360,000 compounds, 2.8% hits; Plk1 PBD binding of FITC phosphopeptide, fluorescence polarization; Potency, µM, without a hit: max response, negative = inhibition, most hits filed as inhibitors; AID 720504; also: series mostly up to about 57 µM; nearly all actives have a fitted effect of over 65% in size
# VDR inh – vitamin D3 receptor (human) inhibition | P11473 | VDR-SRC2-3 peptide fluorescence polarization, 2 h | Potency, µM, for the others: max response, negative = inhibition, most hits filed as inhibitors | 400,000 compounds, 0.93% hits
# Target sequence (P11473 whole entry, looked up): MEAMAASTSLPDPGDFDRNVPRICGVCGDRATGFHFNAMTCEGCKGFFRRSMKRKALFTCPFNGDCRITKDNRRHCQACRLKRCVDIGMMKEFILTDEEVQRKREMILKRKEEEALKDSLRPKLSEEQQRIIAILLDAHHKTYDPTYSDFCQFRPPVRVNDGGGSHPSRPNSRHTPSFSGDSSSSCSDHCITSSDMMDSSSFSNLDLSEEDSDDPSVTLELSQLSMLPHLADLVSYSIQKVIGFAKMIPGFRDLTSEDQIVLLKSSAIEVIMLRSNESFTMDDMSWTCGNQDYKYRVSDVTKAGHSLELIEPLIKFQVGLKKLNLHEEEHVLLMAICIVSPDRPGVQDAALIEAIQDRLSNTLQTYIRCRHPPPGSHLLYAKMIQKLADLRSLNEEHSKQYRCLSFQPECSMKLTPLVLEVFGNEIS
#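 Compounds are added to VDR with labelled SRC2-3 coactivator peptide and held 2 h at room temperature. Inhibition of the VDR–peptide interaction is then read as a change in fluorescence polarization.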
# TDP1 cell noCPT – qHTS for Inhibitors of human tyrosyl-DNA phosphodiesterase 1 (TDP1): qHTS in cells in absence of CPT | DT40 Tdp1-/- hTDP1 cells, no CPT, ATP luminescence, 48 h | Potency, µM (top dose mostly 46.2 µM), without a hit: at the top dose activity change, negative = growth inhibition, hits mostly inhibitors | 420,000 compounds, 15% hits | AID 686978, 2013; also: nearly all actives have a fitted effect of over 55% in size
#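 Compound effects on proliferation are scored in DT40 Tdp1-/-;hTDP1 cells in the absence of CPT. ATP levels (CellTiter-Glo luminescence) are recorded after a ≥48 hr, 37 °C incubation.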
# TDP1 inh – blocks human tyrosyl-DNA phosphodiesterase 1 | AID 485290 | Potency, µM (titrated, usually from 130 µM), for the others: at the top dose activity change, negative = inhibition, actives largely listed as inhibitors | recombinant TDP1, AlphaScreen DNA substrate cleavage | 350,000 compounds, 0.28% hits; also: nearly all actives have a fitted effect of over 40% in size
#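 Compounds were preincubated with Tdp1 (1 nM final) for 15 min at room temperature before substrate (15 nM final) started a 5 min reaction; beads (10 ug/ml final) were then added for 10 min before AlphaScreen detection.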
# TDP1 cell CPT – DT40-hTDP1 cell growth loss with CPT | chicken DT40 Tdp1-/-;hTDP1 cells + 20 nM CPT, ATP luminescence, 48 h | 420,000 compounds, 12% hits | Potency, µM (series often up to 46.2 µM), for inactives: top-dose activity change, negative = growth inhibition, most hits filed as inhibitors; also: nearly all actives have a fitted effect of over 55% in size
#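 Chicken DT40 Tdp1-/- cells stably complemented with human TDP1 were seeded at 400 cells/well in medium containing 20 nM camptothecin, exposed to pin-transferred compounds, and grown at 37 °C for at least 48 hr. Viability was read as ATP luminescence.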
# GCN5L2 inh – blocks human GCN5L2 histone acetyltransferase. AID 504327. Q92830. GCN5L2 HAT assay, ThioGlo1 CoA-SH fluorescence. Potency, µM (titrated, usually from 58.9 µM), for inactives: at the highest dose activity change, negative = inhibition, most hits filed as inhibitors. 390,000 compounds, 0.21% hits
#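 GCN5L2 (20 nM) in 50mM HEPES pH 7.5, 0.1mM EDTA, 0.01% Tween-20 preincubated 15 min with compounds at room temperature. Reaction started with H3(1-25) 75uM, acetyl-CoA 70uM, ThioGlo1 50uM; CoA-thiol fluorescence (Ex340/Em540) read at 0 and 20 min.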
# * = called active by the depositor; u = inconclusive; x = no result given; [ ] = another dose, or the depositor's remark. Calls follow the shape of the dose curve; as a rule, active = well fitted curve in the direction sought with a large enough effect; inconclusive = small, poorly fitted or top-dose-only effect, or another doubt; inactive = no such curve, though single readings can be large; an effect the other way counts as inactive or inconclusive. % is scaled to controls: 0 for no effect and ±100 for the full control effect; potency is read from the fitted curve at half-maximal effect.
SMILES,PLK1 PBD block,VDR inh,TDP1 cell noCPT,TDP1 inh,TDP1 cell CPT,GCN5L2 inh
CCCCc1ccc(NC(=O)c2ccc(=O)n(Cc3cccc(C)c3)c2)cc1,x,-7%,18µM*,8%,u,-21%
Cc1ccc(S(=O)(=O)N2CCCc3cc(NC(=O)c4ccc(C(C)(C)C)cc4)ccc32)cc1,x,12%,3.7µM*,6%,4.1µM*,-9%
CC(=O)c1cccc(NC(=S)NCCc2ccc(Cl)cc2)c1,-16%,-12%,18µM*,0%,u,-7%
O=C(c1cccc([N+](=O)[O-])c1)N1CCN(c2cccc(Cl)c2)CC1,-3%,-22%,18µM*,4%,18µM*,-3%
Cc1ccc2nc(N3CCN(C)CC3)c(C#N)cc2c1,-6%,0%,-12%,1%,-5%,2%
COCCN1C(=O)/C(=C/c2ccc(N3CCCC3)cc2)SC1=S,26%,-3%,u,-3%,-18%,-2%
Cc1cccc(-c2ccc3[nH]c4c(c3c2)CCN2C[C@H]3[C@H](C)ON(C)[C@H]3C[C@@H]42)c1,-9%,x,15µM*,x,u,x
O=C(Nc1ccc(Cl)cc1)C1Cc2c(-c3ccc(Cl)cc3)ccnc2O1 (centres undefined),-9%,x,21µM*,x,23µM*,x
O=C1NCC(Nc2ccccc2Cl)C(=O)N1 (centres undefined),-4%,7%,-14%,x,-1%,x
CO[C@H]1[C@H](NC(=O)c2ccco2)c2ccccc2C12CCN(Cc1cccn1-c1ccccn1)CC2,x,x,-4%,x,11%[9.04 µM],x
COc1ccc(N/N=C(\C#N)C(=N)SCc2ccccc2)cc1,-4%,u,7.3µM*,8%,4.6µM*,-5%
O=C(Nc1cc(C(F)(F)F)ccc1Cl)[C@H](O)CCc1ccccc1,x,x,x,-7%,x,x
CC1Sc2ccc(S(=O)(=O)NCCc3ccc(Cl)cc3)cc2NC1=O (centres undefined),-1%,2%,u,1%,-24%,2%
CCCCNC(=O)c1ccc2c(c1)N=C(CC)c1ccccc1S2,x,1%,4.6µM*,0%,4.1µM*,-9%
CO[C@@]1(NC(=O)CSC[C@@H](N)C(=O)O)C(=O)N2C(C(=O)O)=C(CSc3nnnn3C)CS[C@@H]21,x,x,-9%,x,-2%,x
O=C(NCc1ccc(F)cc1Cl)c1ccc(CSCc2ccccc2Cl)o1,x,2%,u,3%,u,2%
CC(C1CC2CCC1C2)n1c(-c2ccco2)n[nH]c1=S (centres undefined),30µM*,79µM*,-16%,0%,-6%,-18%
O=C(Nc1ccc(Br)cc1)C(Cc1ccccc1)NS(=O)(=O)c1cccc2nsnc12 (centres undefined),x,11%,-28%,5%,-29%,-14%
Cc1cc(CNC(=O)c2cccc([N+](=O)[O-])c2C)c2ccccc2n1,-3%,-10%,12µM*,3%,10µM*,-2%
Cc1ccc(C(=O)NC(=S)NNC(=O)COc2ccc([N+](=O)[O-])cc2)cc1,u,-17%,15µM*,0%,u,-10%
N#Cc1ccc(CN(Nc2ccccc2)c2ccccc2)cc1,2%,x,21µM*,x,18µM*,x
NNC(=O)c1ccc(COc2cccc3ccccc23)o1,-2%,-21%,u,7%,u,-21%
CCOc1ccc(CN2CCN(Cc3cccc4c3OCO4)CC2CCO)cc1 (centres undefined),-8%,12%,u,1%,u,-1%
O=C1CCC(C(=O)OCC(=O)c2ccccc2)N1 (centres undefined),27µM*,u,-24%,3%,u,-1%
Cc1ccc(NC(=O)CN(C)S(=O)(=O)c2cccc3cccnc23)cc1,-13%,-2%,u,1%,-3%,1%
SMILES,PLK1 PBD block,VDR inh,TDP1 cell noCPT,TDP1 inh,TDP1 cell CPT,GCN5L2 inh
CC(Cc1n[nH]c(=S)n1N)c1ccccc1 (centres undefined),27µM*,-6%,3%,x,-4%,15%
CCN(CCNC(=O)C1CCCN(c2ncnc3c2nc2n3CCCCC2)C1)Cc1ccccc1 (centres undefined),-6%,3%,26µM*,6%,u,-3%
Oc1cccc(/C=N/n2c(C3CCCCC3)n[nH]c2=S)c1,u,-2%,-22%,x,7%,5%
CC(=O)O[C@]1(C(C)=O)CC[C@H]2[C@@H]3C=C(C)C4=CC(=O)CC[C@@H]4[C@H]3CC[C@@]21C,-5%,-19%,4.6µM*,x,u,u
COC(=O)N1CCC2CC1c1c(Cl)cccc12 (centres undefined),-6%,x,-12%,x,-1%,x
COCCNC(=O)c1ccc2c3n(nc2c1)-c1ccc(C)cc1CO3,4%,-3%,u,0%,u,-14%
Fc1ccc(Nc2ncnc3sc4c(c23)CCC4)cc1,3%,8%,u,3%,u,-3%
Cc1ccccc1Cn1c(CN2CCC(C(=O)NCCN(C)C)CC2)cc2ccccc21,x,14%,4.1µM*,9%,3.3µM*,0%
CC1(C)CC(=O)C2=C(C1)c1c(ccc3ccccc13)NC2c1ccc(OCC(=O)O)cc1 (centres undefined),u,2%,u,x,1%,-11%
Oc1cccc(-c2nc3ccccc3s2)c1,-18%,-6%,u,0%,-29%,-3%
